Experimental data as given in PubChem BioAssay (Tox21).
Several values for one entry are separate records, joined by “and”; a condition that tells them apart may be missing. Equal entries are not always repeated. Results filed as inconclusive are left out. Entries that show only a call come without a potency. The source holds several records for some structures; these can differ, active in one and inactive in another. Activity calls are given as the source filed them. Calls come from the whole dose curve; as a rule, active = well fitted cell-killing curve with a large enough effect in the repeat runs; inconclusive = weak or mixed curves; inactive = flat fitted curve, though single readings scatter.

assay: qHTS assay to identify small molecule antagonists of the estrogen related receptor (ERR) signaling pathway from Tox21 library - cell viability counter screen (AID 1224834); settings: ERR reporter cells viability, CellTiter-Fluor, 17.5 h; series mostly up to 92.4 µM; viability change, negative = cytotoxic: at the top concentration; note: nearly all actives have a fitted effect of over 30% in size
From the text: National Center for Advancing Translational Sciences [NCATS]
NIH Chemical Genomics Center [NCGC]
U.S. Environmental Protection Agency [EPA]
National Institutes of Environmental Health Sciences [NIEHS]
National Toxicology Program [NTP]
U.S. Food and Drug Administration [FDA]
Estrogen related receptors (ERRs), the first orphan nuclear receptors discovered, play an important role in the control of cellular energy metabolism. ERRs are required for high-energy production in response to the environmental challenges. ERR-alpha was also identified as an adverse marker for breast cancer progression; ERR-alpha-positive tumors have a poor prognosis. To screen and to identify environmental compounds that perturb the ERR signaling pathways could provide valuable information for potential therapeutic or preventive measures in the treatment of metabolic disease. To differentiate true ERR antagonists or agonist from cytotoxic substances, the assay is multiplexed with cell viability assay.
Tox21 Assay Protocol Summary:
The ERR cells were dispensed at 2,000 cells/5 ul/well in 1536-well white plates using a Multidrop dispenser. After the assay plates were incubated at a 37 C/5% CO2 incubator for 6 hours, 23 nL of compounds dissolved in DMSO, positive and negative controls or DMSO only was transferred to the assay plate by a pin tool. The plates were incubated at 37 C for 17.5 hours. 1 ul/well of CellTiter-Fluor reagent was added into the assay plates using a Flying Reagent Dispenser. After 30-minute incubation at 37 C/5% CO2, the fluorescence intensity in the plates was measured using a ViewLux plate reader.
Potency is the fitted concentration of half-maximal effect.

SMILES	Potency	viability change, negative = cytotoxic
O=C1C=CC(=O)C=C1	inactive	
COc1ccc(C=O)cc1	inactive	
Oc1cc(Cl)ccc1Oc1ccc(Cl)cc1Cl	24.9 µM (active) and 29.8 µM (active)	
CCC(CC)Nc1c([N+](=O)[O-])cc(C)c(C)c1[N+](=O)[O-]	inactive	
CN(C)C(=O)Nc1ccc(Cl)cc1	inactive	
O=C(CCl)c1ccccc1	inactive	
S=C1NCCN1	inactive	
CN(C)c1ccc(C(=O)c2ccc(N(C)C)cc2)cc1	inactive and 9.69 µM (active)	
OCC(O)CO	inactive	
COC(=O)c1sccc1S(=O)(=O)NC(=O)Nc1nc(C)nc(OC)n1	inactive	
CCCCC(CC)COC(=O)c1ccc(C(=O)OCC(CC)CCCC)c(C(=O)OCC(CC)CCCC)c1 (stereo not given)	inactive	
Nc1ccc(Cl)cc1N		2.02% (inactive)
COP(=O)(OC)OC	inactive	
N#CCCCl	inactive	
C#CCOS(=O)OC1CCCCC1Oc1ccc(C(C)(C)C)cc1 (stereo not given)	4.33 µM (active)	
CCCCN(CCCC)N=O	inactive	
O=[N+]([O-])c1c(Cl)c(Cl)c(Cl)c(Cl)c1Cl	inactive	
CCCCCCCCC(=O)NCc1ccc(O)c(OC)c1	inactive	
Cc1ccccc1[N+](=O)[O-]	inactive	
c1ccc(N=Nc2ccccc2)cc1	inactive	

SMILES	Potency	viability change, negative = cytotoxic
CCC(C)c1ccc(O)cc1 (stereo not given)	inactive	
CCN(N=O)C(N)=O	inactive	
Nc1cccnc1	inactive	
N[C@@H](Cc1ccc(N(CCCl)CCCl)cc1)C(=O)O	inactive	
CCC(C)c1cc([N+](=O)[O-])cc([N+](=O)[O-])c1O (stereo not given)	inactive and 19.3 µM (active)	
Cc1cccc(N)c1N		-9.73% (inactive)
O=[N+]([O-])c1cccc2ccccc12	inactive	
c1ccc(NNc2ccccc2)cc1	inactive	
CC1(C)C(C=C(Cl)Cl)C1C(=O)OC(C#N)c1cccc(Oc2ccccc2)c1 (stereo not given)	inactive	
CCCCCCOC(=O)c1ccccc1C(=O)OCCCCCC	inactive	
CCC(C)(c1ccc(O)cc1)c1ccc(O)cc1	68.5 µM (active)	
CCN(CC)N=O	inactive	
CC(O)CCO (stereo not given)	inactive	
NNC(N)=S	22.5 µM (active)	
CCOC(=S)S	inactive	
C[C@]12CCC(=O)C(O)=C1CC[C@@H]1[C@@H]2CC[C@]2(C)C(=O)CC[C@@H]12		-2.79% [at 42.5 µM] (inactive)
CCCCCCCCCCCOC(=O)c1ccccc1C(=O)OCCCCCCCCCCC	inactive	
CCCCCc1cc(O)cc(O)c1	54.5 µM (active)	
C[C@]12CCC(=O)C[C@@H]1CC[C@@H]1[C@@H]2CC[C@]2(C)[C@@H](O)CC[C@@H]12	48 µM (active) and inactive	
O=c1oc2ccccc2c(O)c1C(CC(O)c1ccc(-c2ccc(Br)cc2)cc1)c1ccccc1 (stereo not given)	inactive	
